From the supplement of paper PMC11732987, “Enantioselective OTUD7B fragment discovery through chemoproteomics screening and high-throughput optimisation” (Communications Chemistry, 2025)

Legend:
Assay in all cases: log2 ratio of Biotin-Ahx-Ub-VS probe labelling (fragment/DMSO); higher = less target engagement (more negative = stronger competition), active = hit call of the paper (q ≤ 0.05, log2 ratio ≤ -1)
Conditions in all cases: compound concentration: 200 uM; treatment time: 3 h
OTUD6B = target: T1, OTUD6B (UniProt Q8N6M0)
T1 sequence (whole entry): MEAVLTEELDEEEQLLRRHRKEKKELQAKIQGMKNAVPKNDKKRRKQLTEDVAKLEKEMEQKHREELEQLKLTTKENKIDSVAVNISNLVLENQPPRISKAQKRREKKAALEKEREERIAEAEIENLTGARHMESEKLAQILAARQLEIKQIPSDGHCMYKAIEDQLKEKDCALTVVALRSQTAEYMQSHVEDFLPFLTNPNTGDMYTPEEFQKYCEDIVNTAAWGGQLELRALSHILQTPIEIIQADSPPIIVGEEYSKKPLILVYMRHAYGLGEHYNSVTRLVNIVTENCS
Summary of the method: (§1)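 In triplicate, 495 µg of HEK293T lysate per sample was incubated with fragment at 200 µM or vehicle for 3 h. Biotin-Ahx-Ub-VS was then added to 0.5 µM final for 1 h, and labelled DUBs were captured with NeutrAvidin, digested with LysC and trypsin, and measured by diaPASEF LC-MS/MS. Data are average log2 fragment/vehicle ratios by unpaired t-test from global-median-normalised Spectronaut label-free quantities, restricted to proteins with ≥2 unique peptides.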

OTUD7B = target: T2, OTUD7B (UniProt Q6GQQ9)
T2 sequence (whole entry): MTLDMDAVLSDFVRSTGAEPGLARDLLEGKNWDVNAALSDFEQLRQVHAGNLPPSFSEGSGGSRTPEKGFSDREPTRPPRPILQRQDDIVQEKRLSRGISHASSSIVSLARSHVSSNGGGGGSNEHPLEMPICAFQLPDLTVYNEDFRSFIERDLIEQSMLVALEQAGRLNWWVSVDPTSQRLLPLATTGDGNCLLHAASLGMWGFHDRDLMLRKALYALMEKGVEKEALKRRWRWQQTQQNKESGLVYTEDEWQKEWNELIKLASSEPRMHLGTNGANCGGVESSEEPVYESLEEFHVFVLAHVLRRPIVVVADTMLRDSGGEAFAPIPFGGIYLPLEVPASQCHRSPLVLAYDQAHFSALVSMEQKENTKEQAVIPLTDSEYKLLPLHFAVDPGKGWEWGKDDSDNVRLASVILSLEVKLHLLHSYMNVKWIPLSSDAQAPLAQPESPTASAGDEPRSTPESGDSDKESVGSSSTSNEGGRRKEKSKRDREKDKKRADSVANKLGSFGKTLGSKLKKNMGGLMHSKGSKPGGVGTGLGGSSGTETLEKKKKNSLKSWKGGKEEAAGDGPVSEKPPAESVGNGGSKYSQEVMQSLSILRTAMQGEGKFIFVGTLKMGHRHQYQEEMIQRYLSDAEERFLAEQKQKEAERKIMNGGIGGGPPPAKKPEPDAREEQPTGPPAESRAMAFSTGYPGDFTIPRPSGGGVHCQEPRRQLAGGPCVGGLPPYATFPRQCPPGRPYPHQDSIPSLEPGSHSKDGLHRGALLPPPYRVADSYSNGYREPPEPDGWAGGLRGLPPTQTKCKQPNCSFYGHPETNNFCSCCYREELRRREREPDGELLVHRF
Summary of the method: as §1

PRPF8 = PRPF8 (UniProt Q6P2Q9)
Summary of the method: as §1

PSMD7 = target: T3, PSMD7 (UniProt P51665)
T3 sequence (whole entry): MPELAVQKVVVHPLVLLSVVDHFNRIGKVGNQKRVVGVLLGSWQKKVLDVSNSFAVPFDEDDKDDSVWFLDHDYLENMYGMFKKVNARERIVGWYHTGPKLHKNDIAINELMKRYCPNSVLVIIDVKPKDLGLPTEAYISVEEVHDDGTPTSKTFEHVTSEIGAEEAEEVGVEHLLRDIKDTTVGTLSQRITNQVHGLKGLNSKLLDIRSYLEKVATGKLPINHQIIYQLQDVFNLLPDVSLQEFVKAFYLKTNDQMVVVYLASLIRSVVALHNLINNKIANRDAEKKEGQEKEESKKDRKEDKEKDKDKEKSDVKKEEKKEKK
Summary of the method: as §1

UCHL1 = UCHL1 (UniProt P09936)
Chain of UCHL1 (P09936 whole entry, looked up): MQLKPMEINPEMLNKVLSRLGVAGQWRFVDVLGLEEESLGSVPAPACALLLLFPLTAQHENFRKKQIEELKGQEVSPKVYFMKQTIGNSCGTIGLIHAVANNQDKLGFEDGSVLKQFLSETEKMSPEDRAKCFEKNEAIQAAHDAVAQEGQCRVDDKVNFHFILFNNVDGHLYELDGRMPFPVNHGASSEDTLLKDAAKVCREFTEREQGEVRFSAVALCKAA
Summary of the method: as §1

UCHL3 = target: T4, UCHL3 (UniProt P15374)
T4 sequence (whole entry): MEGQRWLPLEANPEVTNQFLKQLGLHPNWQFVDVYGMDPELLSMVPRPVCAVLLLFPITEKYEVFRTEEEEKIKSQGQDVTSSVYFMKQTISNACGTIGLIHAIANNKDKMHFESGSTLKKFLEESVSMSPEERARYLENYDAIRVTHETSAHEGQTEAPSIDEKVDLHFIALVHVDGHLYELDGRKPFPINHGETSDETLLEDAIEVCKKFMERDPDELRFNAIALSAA
Summary of the method: as §1

UCHL5 = target: T5, UCHL5 (UniProt Q9Y5K5)
T5 sequence (whole entry): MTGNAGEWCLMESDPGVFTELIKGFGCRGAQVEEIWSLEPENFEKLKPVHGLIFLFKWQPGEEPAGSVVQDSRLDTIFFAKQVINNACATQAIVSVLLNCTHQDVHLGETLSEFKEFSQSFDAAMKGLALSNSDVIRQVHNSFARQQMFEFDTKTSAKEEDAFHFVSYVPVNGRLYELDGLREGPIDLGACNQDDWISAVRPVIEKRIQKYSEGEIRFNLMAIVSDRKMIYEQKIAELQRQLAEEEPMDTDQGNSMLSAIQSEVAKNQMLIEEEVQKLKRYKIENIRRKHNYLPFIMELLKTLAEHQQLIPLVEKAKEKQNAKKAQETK
Summary of the method: as §1

USP10 = USP10 (UniProt Q14694)
Chain of USP10 (Q14694 whole entry): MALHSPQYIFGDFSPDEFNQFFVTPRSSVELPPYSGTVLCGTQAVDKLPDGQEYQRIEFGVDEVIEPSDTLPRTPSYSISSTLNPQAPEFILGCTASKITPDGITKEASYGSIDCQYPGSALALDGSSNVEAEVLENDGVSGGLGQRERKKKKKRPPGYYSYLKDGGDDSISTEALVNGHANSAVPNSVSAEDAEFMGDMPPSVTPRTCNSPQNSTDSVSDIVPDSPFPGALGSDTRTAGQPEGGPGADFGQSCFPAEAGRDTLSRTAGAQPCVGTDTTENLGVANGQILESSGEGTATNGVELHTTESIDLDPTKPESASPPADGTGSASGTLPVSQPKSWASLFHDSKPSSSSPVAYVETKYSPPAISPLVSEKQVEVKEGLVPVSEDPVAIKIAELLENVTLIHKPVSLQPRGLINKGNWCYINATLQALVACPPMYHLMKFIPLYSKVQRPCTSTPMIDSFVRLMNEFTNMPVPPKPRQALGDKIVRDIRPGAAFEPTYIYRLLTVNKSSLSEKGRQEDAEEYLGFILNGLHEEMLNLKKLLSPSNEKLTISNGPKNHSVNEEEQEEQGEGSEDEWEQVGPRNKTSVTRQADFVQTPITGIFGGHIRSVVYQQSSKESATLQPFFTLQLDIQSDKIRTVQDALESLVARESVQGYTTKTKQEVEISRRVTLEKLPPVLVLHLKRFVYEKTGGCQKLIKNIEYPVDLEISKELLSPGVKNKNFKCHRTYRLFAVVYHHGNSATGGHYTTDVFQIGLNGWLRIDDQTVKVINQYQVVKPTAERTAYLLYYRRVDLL
Summary of the method: as §1

USP15 = target: T6, USP15 (UniProt Q9Y4E8)
T6 sequence (whole entry): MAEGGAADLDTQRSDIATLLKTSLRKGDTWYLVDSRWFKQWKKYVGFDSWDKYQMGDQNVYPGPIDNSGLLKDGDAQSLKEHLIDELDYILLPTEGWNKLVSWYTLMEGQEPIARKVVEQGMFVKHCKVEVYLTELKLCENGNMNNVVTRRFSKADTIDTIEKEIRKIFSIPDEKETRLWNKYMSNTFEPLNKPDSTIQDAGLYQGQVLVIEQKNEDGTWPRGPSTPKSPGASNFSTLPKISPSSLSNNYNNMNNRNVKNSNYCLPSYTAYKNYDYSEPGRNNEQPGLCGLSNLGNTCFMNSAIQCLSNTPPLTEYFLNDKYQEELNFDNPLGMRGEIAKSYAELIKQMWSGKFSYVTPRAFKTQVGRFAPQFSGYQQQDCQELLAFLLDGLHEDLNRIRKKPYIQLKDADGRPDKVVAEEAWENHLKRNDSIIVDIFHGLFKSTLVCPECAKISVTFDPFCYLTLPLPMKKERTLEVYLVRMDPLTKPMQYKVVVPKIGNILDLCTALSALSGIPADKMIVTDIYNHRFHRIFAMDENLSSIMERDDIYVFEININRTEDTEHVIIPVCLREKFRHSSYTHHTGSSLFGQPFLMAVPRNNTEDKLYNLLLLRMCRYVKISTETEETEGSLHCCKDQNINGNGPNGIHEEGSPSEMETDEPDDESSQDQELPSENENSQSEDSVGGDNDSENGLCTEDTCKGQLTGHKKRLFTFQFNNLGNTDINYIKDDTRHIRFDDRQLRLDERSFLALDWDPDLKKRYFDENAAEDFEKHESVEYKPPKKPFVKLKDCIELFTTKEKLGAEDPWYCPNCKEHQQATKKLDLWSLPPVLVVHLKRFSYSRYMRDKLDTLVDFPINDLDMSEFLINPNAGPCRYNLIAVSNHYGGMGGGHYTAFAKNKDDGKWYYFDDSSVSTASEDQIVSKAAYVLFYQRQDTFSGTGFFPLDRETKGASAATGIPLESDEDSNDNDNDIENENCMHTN
Summary of the method: as §1

USP16 = USP16 (UniProt Q9Y5T5)
Chain of USP16 (Q9Y5T5 whole entry, looked up): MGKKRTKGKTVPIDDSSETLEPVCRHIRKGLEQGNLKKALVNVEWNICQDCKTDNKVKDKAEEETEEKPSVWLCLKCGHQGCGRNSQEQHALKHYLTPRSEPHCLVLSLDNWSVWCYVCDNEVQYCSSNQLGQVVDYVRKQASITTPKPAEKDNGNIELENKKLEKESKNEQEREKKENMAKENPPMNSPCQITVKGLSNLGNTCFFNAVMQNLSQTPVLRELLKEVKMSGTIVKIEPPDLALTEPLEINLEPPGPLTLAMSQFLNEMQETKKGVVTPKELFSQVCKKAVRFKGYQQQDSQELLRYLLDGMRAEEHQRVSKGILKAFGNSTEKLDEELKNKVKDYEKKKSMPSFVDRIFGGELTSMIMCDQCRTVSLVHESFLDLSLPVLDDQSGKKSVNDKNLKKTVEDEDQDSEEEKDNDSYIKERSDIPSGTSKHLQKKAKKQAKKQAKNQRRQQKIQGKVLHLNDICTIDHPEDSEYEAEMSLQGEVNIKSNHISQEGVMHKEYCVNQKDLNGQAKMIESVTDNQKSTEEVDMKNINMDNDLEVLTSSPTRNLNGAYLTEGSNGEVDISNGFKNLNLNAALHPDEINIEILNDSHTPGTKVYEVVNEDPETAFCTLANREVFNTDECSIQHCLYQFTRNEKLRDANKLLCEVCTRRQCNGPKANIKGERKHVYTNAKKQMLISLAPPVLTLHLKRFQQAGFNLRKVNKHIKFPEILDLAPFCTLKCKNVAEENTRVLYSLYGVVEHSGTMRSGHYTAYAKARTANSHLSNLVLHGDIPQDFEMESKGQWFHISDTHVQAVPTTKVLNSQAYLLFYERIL
Summary of the method: as §1

Measured: log2 ratio of Biotin-Ahx-Ub-VS probe labelling

O=C(CCl)Nc1cccc(NC(=O)c2ccccc2)c1
active: UCHL1 -1.07
inactive: OTUD6B 0.292 | OTUD7B -0.595 | PRPF8 0.0439 | PSMD7 0.102 | UCHL3 -0.427 | UCHL5 0.221 | USP10 -0.0488 | USP15 -0.0163 | USP16 0.163
